These results are taken from ChEMBL document CHEMBL3988442, “University of Dundee, Small-Polar-MMV Screening Library” (2021).

In all, about 48,000 compounds went through this assay and about 13,000 (27%) showed an effect of 50% or more. The list shows a part of the results.

The experiment relates to Wolbachia pipientis. As to the kind of experiment: Anti-Wolbachia Cell-Based Screen. More on the design: scale not given: in the data most compounds retested in dose-response had high values. The class given is functional. Conditions: 5 µM.
Consider `O=C(c1cc2ccccc2s1)N1CCC(C(=O)O)(n2cccn2)CC1`, for which the “Percent Effect” value is reported as -13.71%.
With `CN(C(=O)CN(Cc1cccc(O)c1)C1CCC(O)CC1)C1CC1` (stereo not drawn), the “Percent Effect” value was 2.382%.
`O=C(O)c1c[nH]c2cc(NS(=O)(=O)c3cccc(F)c3F)ccc12`: the “Percent Effect” value worked out at 98.18%.
In the case of `Cc1ncsc1CN1CCOC(C)(C(=O)N2CCOCC2)C1` (stereo not drawn), the “Percent Effect” value was 106.3%.
`O=C(c1cnccn1)N1CCN(c2ccnc3ccsc23)CC1`: the “Percent Effect” value is 3.546%.
Next, `CN(C)CC1(O)CCN(C(=O)c2ccc(-n3cnnc3)cc2Cl)C1` (stereo not drawn): -7.306%; `O=C(N[C@@H]1CN(c2ncc(F)cn2)[C@@H]2COC[C@@H]21)c1cscn1`: -1.705%; `CCC(C)CNc1ccc2oc(COC)nc2c1` (stereo not drawn): -9.605%.
Next, `Cc1nc2cc(-c3nccn3C)nn2c(N2CCCC(O)C2)c1C.Cl` (stereo not drawn): 80.29%; `Cn1cc(C2CCCN2C(=O)c2ccc(OCC3CC3)nc2)cn1` (stereo not drawn): 114.7%; `CCOCc1cncc2c1CCN(S(=O)(=O)c1ccc(C)cc1)C2`: 7.269%.
To `CN(Cc1n[nH]c2c1CCC2)C(=O)c1cccc(CCC(C)(C)O)c1` belongs 10.18%; to `O=C(CCCn1cncn1)NC1(c2ccc(Cl)cc2)CCC1`, -16.99%; to `CC(C)N(C)C(=O)C1CSCN1S(=O)(=O)c1ccccc1F` (stereo not drawn), 0.8894%.
For `N#Cc1cccc(N2CC3(CCN(C(=O)c4cccnc4)C3)CC2=O)c1.O=C(O)C(F)(F)F` (stereo not drawn), the “Percent Effect” value was 6.163%.
With `CC(C)c1nccn1-c1cccc(C2CCCN(C3CCCC3)C2)n1` (stereo not drawn), the “Percent Effect” value is listed as 0.08562%.
Next, `N#Cc1ccc(OC2CCN(C(=O)c3ccc(Br)o3)CC2)nc1`: 22.17%; `O=C(CCc1cc2n(n1)CCCN(C(=O)c1cccnc1)C2)NC1CC1`: -4.751%; `CCC(CN1CCCC1)NC(=O)C1(c2ccc(F)cc2)CC1` (stereo not drawn): 125.8%.
Next, `Cc1ccc(C(=O)Nc2ccc(OC3CCN(C)CC3)cc2)c(C)c1`: 4.12%; `CN1CCN(c2ccc(C(=O)N3CCCC(c4ncc[nH]4)C3)cc2)CC1` (stereo not drawn): -9.853%.
Next, `O=C(N[C@@H]1CN(Cc2ccc(F)c(F)c2)C[C@H]1O)c1cscn1`: 124.1%.
As to `Cc1ccc(C(=O)N2CCn3cnc(COCC4CC4)c3C2)cn1.O=C(O)C(F)(F)F`, the “Percent Effect” value came out at -1.031%.
Consider `Cn1nccc1CNC(=O)NC1CCN(c2ncccc2Cl)C1` (stereo not drawn), for which the “Percent Effect” value is -9.354%.
Next, `COCC1c2nnn(CC3CC3)c2CCN1C(=O)Cc1cccs1` (stereo not drawn): 9.028%; `O=S1(=O)CCCN(Cc2ccccc2OCC(F)(F)F)CC1`: 7.623%; `CCn1ncc2c1C(COC)CN(Cc1ccc(OC)cc1)C2` (stereo not drawn): 12.18%.
To `O=C(CCCOc1ccccc1)N1CCCC1Cn1cccn1` (stereo not drawn) belongs 116.1%.
Consider `CN(Cc1cccnc1)CC1CN(C(=O)C2CC2)Cc2nccn2C1.O=C(O)C(F)(F)F.O=C(O)C(F)(F)F` (stereo not drawn), for which the “Percent Effect” value is on record as -3.173%.
To `O=C(Nc1cccn(CC(F)(F)F)c1=O)c1ccc(F)cc1` belongs 7.272%; to `CC(CN(C)Cc1cccc(-n2cccn2)c1)C(F)(F)F` (stereo not drawn), 100.7%; to `Cc1nn2c(N3CCCC(C(N)=O)C3)cc(-c3ccccc3)nc2c1C` (stereo not drawn), -84.47%.
Consider `O=C(CC1CCN(c2cccnn2)CC1)Nc1nncs1`, for which the “Percent Effect” value is 96.76%.
For `CCN1CCC(NC(=O)Cn2cc(C)c3ccccc32)CC1`, the “Percent Effect” value is -38.76%.
Next, `N#Cc1cn(CC(=O)NC2CC2)c2ccc(Br)cc2c1=O`: -2.411%; `O=C(Cc1csc(-c2ccccc2F)n1)NCc1ccc(C(=O)O)cc1`: 91.75%.
Turning to `Cc1csc(CCNC(=O)c2ccc(N(C)C)c(F)c2)n1`, the “Percent Effect” value is listed as -10.73%.
Next, `CC1CCCCN1C(=O)c1coc(COc2cccc3cnccc23)n1` (stereo not drawn): -5.431%; `CCCc1cc(NCCCC2CCOC2)n2nccc2n1` (stereo not drawn): -21.79%; `Cc1cnn(CCNCC(=O)NCC2(c3ccccc3)CC2)c1`: 75.55%.
With `CS(=O)(=O)NC1CCN(C(=O)c2ccc(Br)o2)C1` (stereo not drawn), the “Percent Effect” value is reported as -2.031%.
Turning to `CCn1cnnc1C1CCCN(C(=O)COc2ccc(Cl)cc2)C1` (stereo not drawn), the “Percent Effect” value turned out to be 6.691%.
Take `CCCNC(=O)C(C)Nc1ccn(Cc2ccccn2)n1` (stereo not drawn): the “Percent Effect” value was 6.912%.
To `O=c1cc(Cn2ccnc2)nc2n1CCCN(S(=O)(=O)C1CC1)C2` belongs 102.1%; to `Cc1cnccc1-c1cnn(CCNC(=O)c2cccnc2)c1C1CC1.Cl`, 156.9%; to `N#Cc1cnn(C(=O)CCCOc2ccccc2Cl)c1N`, 5.085%.
As for `CC(C)S(=O)(=O)NCC1CCCN(C(=O)c2ccc(Cl)cc2)C1` (stereo not drawn), the “Percent Effect” value is recorded as -24.01%.
To `COCC(=O)N1CCC2(CC1)CCn1c(-c3cccc(OC)c3)cnc12` belongs -17.52%; to `CC(C)(N)C(=O)N1CCCC1c1cncc(Oc2ccccc2)n1` (stereo not drawn), 115.4%.
On to `COC(=O)c1cc(NC(=O)NCC2CCS(=O)(=O)C2)ccc1Cl` (stereo not drawn), for which the “Percent Effect” value was determined as -31.29%.
On to `CCNc1ncc(C(=O)NCCCc2ccncc2)cn1`, for which the “Percent Effect” value was -5.909%.
Take `CCCn1nccc1C(=O)N1CCN(C2CCc3ccccc3C2)CC1` (stereo not drawn): the “Percent Effect” value was -8.816%.
In the case of `CC(C)COCCC(=O)Nc1c(-c2ccc(F)cc2)ncn1C`, the “Percent Effect” value was 34.39%.
